Reference: PubChem BioAssay
Calls of active or inactive are those of the source.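 The calls were made as follows: active = response below a set limit, under 55% cells CD8-positive and vesicle-bound, and CD8 cells' 90th-percentile brightness under 279; inactive = the rest.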

Assay: inhibitors of CD8+ T cell-vesicle binding, pilot screen, LFA-1/ICAM-1 modulator project, MLPCN validation set, flow cytometry (AID 2523);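 as to vesicle binding response: mean PE anti-B7-1 fluorescence of CD8+ cells relative to row control; 100% = QL9-loaded vesicles with DMSO vehicle in the same plate row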
Settings: 2C mouse CD8+ T cells, at 7 µM, stronger effect = lower value; double positive events: measured here: CD8+/vesicle+ event percentage
With `Fc1ccc(-n2cc(CNCCc3ccccn3)c(-c3ccccc3Cl)n2)cc1` the double positive events was 63.8% and the vesicle binding response was 91.8% (inactive). With `CO[C@@]1(NC(=O)Cc2cccs2)C(=O)N2C(C(=O)O)=C(COC(N)=O)CS[C@@H]21` the vesicle binding response was 191% (inactive) and the double positive events was 64.1%. For `N#CCC(N)=C(C#N)C#N`, the double positive events was 60.1% and the vesicle binding response was 188% (inactive). With `O=C(OCCN1CCOCC1)c1cccs1` the vesicle binding response was 260% (inactive) and the double positive events was 64.9%. With `CC(=O)c1cc2c(cc1NC(=O)c1ccco1)OCCO2` the double positive events was 58.2% and the vesicle binding response was 178% (inactive). For `CC(C)NS(=O)(=O)c1ccc(OCC(=O)Nc2cccc(F)c2)cc1`, the vesicle binding response was 143% (inactive) and the double positive events was 59.7%. For `COc1ccc2[nH]c(CN3CCN(CC(C)C)C(CCO)C3)c(C)c2c1` (stereo not drawn), the vesicle binding response was 231% (inactive) and the double positive events was 61.7%. For `Cc1ccsc1C1NC(=O)c2ccccc2N1` (stereo not drawn), the vesicle binding response was 266% (inactive) and the double positive events was 59.5%. In the case of `Fc1ccc(NC(=S)Nc2ccccc2Cl)cc1`, the double positive events is reported as 63.7% and the vesicle binding response is reported as 235% (inactive). In the case of `CCN1C(=O)C(CC(=O)Nc2ccc(F)cc2)N(Cc2ccco2)C1=S` (stereo not drawn), the double positive events is reported as 62.4% and the vesicle binding response is reported as 194% (inactive). In the case of `Cc1ccc2c(c1C)NC(C(=O)O)C1CC=CC21` (stereo not drawn), the double positive events is reported as 60.4% and the vesicle binding response is reported as 121% (inactive). For `c1cc(-c2ccncc2)ccn1`, the vesicle binding response was 239% (inactive) and the double positive events was 58.3%. In the case of `NS(=O)(=O)c1ccc(CCNC(=O)C2CCCN2C(=O)OCc2ccccc2)cc1` (stereo not drawn), the double positive events is reported as 52.2% and the vesicle binding response is reported as 214% (inactive). With `CC(C)CN1CCN(Cc2cccn2-c2ccccn2)CC1CCO` (stereo not drawn) the double positive events was 64.2% and the vesicle binding response was 241% (inactive). In the case of `CC(C)COCC(CN(Cc1ccccc1)c1ccccc1)N1CCCC1` (stereo not drawn), the vesicle binding response is reported as 119% (inactive) and the double positive events is reported as 61.3%. For `CS(=O)(=O)NCc1ccc(C(=O)NCc2ccccc2)cc1`, the vesicle binding response was 174% (inactive) and the double positive events was 55.6%. For `COc1cc(NC(=S)NN2CCN(C)CC2)cc(OC)c1OC`, the vesicle binding response was 240% (inactive) and the double positive events was 62.3%. For `CC(=O)[C@@H]1[C@@H](C(=O)c2ccc(C)cc2)[C@]2(C(=O)Nc3ccccc32)[C@H]2C=Cc3cc(F)ccc3N12`, the double positive events was 61.3% and the vesicle binding response was 161% (inactive). For `COC(=O)c1ccc(NC(=O)c2ccccc2SC)cc1`, the vesicle binding response was 132% (inactive) and the double positive events was 58.4%. For `O=C(Nc1nc2ccccc2s1)c1ccc(F)cc1`, the vesicle binding response was 297% (inactive) and the double positive events was 59.5%. For `CC(=O)N1c2ccccc2C(C)=CC1(C)C`, the vesicle binding response was 199% (inactive) and the double positive events was 64.4%. For `CCC(=O)Oc1ccc(C(=O)Nc2ccc([N+](=O)[O-])cc2)cc1`, the double positive events was 61.8% and the vesicle binding response was 195% (inactive). With `C[C@]12CC[C@@H]3c4ccc(O)cc4CC[C@H]3[C@@H]1CC[C@@H]2O` the double positive events was 63% and the vesicle binding response was 186% (inactive). For `C=CCNc1nc2c(c(=O)n(C)c(=O)n2C)n1CC(=C)C`, the double positive events was 63.3% and the vesicle binding response was 176% (inactive). In the case of `COc1ccc(CN2CCCCC2C(=O)Nc2ccc(OC)c(OCC(C)C)c2)cc1OC` (stereo not drawn), the vesicle binding response is reported as 29% (active) and the double positive events is reported as 54.3%. With `Cn1cc(C2N3CC4(C)CN2CC(C)(C3)C4=O)c2ccccc21` (stereo not drawn) the vesicle binding response was 485% (inactive) and the double positive events was 50.6%. With `Cc1ccc2nc(NC3=NC(CC(=O)O)C(=O)N3)nc(C)c2c1` (stereo not drawn) the vesicle binding response was 214% (inactive) and the double positive events was 65.9%. With `Cc1ccc(C2CC(=O)C(C=NCCN3CCN(CC(=O)Nc4cc(C)cc(C)c4)CC3)=C(O)C2)cc1` (stereo not drawn) the double positive events was 60.5% and the vesicle binding response was 196% (inactive). For `NC(N)=NC(=O)Cc1c(Cl)cccc1Cl`, the double positive events was 64.6% and the vesicle binding response was 197% (inactive). With `O=C(CCSc1ccccc1)N1CCCC1` the double positive events was 67.6% and the vesicle binding response was 193% (inactive). In the case of `O=C(Nc1ccc(F)c([N+](=O)[O-])c1)c1ccc2c(c1)OCCO2`, the double positive events is reported as 63% and the vesicle binding response is reported as 5830% (inactive). In the case of `Nc1ccc2cn[nH]c2c1`, the vesicle binding response is reported as 109% (inactive) and the double positive events is reported as 60.8%. With `CCN(CC)CC#CCOC(=O)C(O)(c1ccccc1)C1CCCCC1` (stereo not drawn) the vesicle binding response was 181% (inactive) and the double positive events was 62.3%. In the case of `CC(C)CN1CCN(Cc2ccc(C#CC(C)(C)O)cc2)CC1CCO` (stereo not drawn), the vesicle binding response is reported as 215% (inactive) and the double positive events is reported as 67.3%. In the case of `Cc1ccccc1NC(=O)NCCc1c[nH]c2ccccc12`, the double positive events is reported as 60.8% and the vesicle binding response is reported as 12.4% (inactive). In the case of `C#CCN1C(=O)C(O)(c2c(C)[nH]c3ccccc23)c2ccccc21` (stereo not drawn), the vesicle binding response is reported as 220% (inactive) and the double positive events is reported as 65%. In the case of `Cc1ccc(S(=O)(=O)N2CCC(C(=O)N[C@@H](C)C(=O)NC3CCS(=O)(=O)C3)CC2)cc1` (stereo partly drawn), the vesicle binding response is reported as 144% (inactive) and the double positive events is reported as 57.7%. For `CCNC(=O)c1c(N)sc2c1CCCCC2`, the double positive events was 63.8% and the vesicle binding response was 262% (inactive). In the case of `COc1ccccc1C(=O)Oc1ccc2c(c1)O/C(=C\c1ccncc1)C2=O`, the vesicle binding response is reported as 274% (inactive) and the double positive events is reported as 63.9%.
